Experimental findings from PubChem BioAssay AID488890 (Southern Research Specialized Biocontainment Screening …, 2010) are described below.

Values joined by “and” are separate entries in the source; they are usually repeats but may differ in a detail not shown here. Identical values can stand only once. Among all 320,000 compounds or so, about 1,300 (0.41%) were called active. Another 3% or so got no clear call; they are omitted. No rule for the calls is given here. These entries were drawn from the full list. Results with a measured potency or affinity are listed apart.

In general, inhibition refers to the change of the read-out against control, counted positive when it falls.

A short description of the experiment: growth inhibition of non-replicating M. tuberculosis (AID 488890).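 Also: plate controls were DMSO cells for no effect and high antibiotic wells for full effect.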 The conditions noted are these: Mycobacterium tuberculosis non-replicating, at 25 µM, stronger effect = higher value.
As to `CCOc1ccc(C(=O)NCc2ccncc2)cc1OCC`, the inhibition is -10.7%.

For `NS(=O)(=O)c1ccc(OC(=O)CNC(=O)OCc2ccccc2)cc1`, the inhibition was 6.9%.

As for `Cc1ccc(S(=O)(=O)N2CCN(C(=O)c3c(-c4ccccc4)noc3C)CC2)cc1C`, the inhibition was found to be 8.79%.

In the case of `O=C(O)COc1ccc(Br)cc1CP(=O)(c1ccccc1)c1ccccc1`, the inhibition is -5.1%.

Consider `CCOC(=O)c1c(C)nn(-c2ncccc2NC(=O)NC(C)C)c1C`, for which the inhibition is -15.3%.

Regarding `Cc1ccc(-c2cn(-c3ccccc3)c3[n+]2CCCS3)cc1`, the inhibition was 9.74% and -19.1%.

On to `c1ccc(-c2cn(-c3ccccc3)c3[n+]2CCCS3)cc1`, for which the inhibition is -2.11%.

Take `CCn1cc(C(=O)NC(=S)Nc2ccccc2[N+](=O)[O-])cn1`: the inhibition is 26.2%.

`COCCNC(=O)C(c1ccc(O)cc1)N(Cc1cccs1)C(=O)CCC(=O)Nc1ccccn1` (stereo not given): the inhibition is 7.81%.

As to `CCn1c(SCc2ccc([N+](=O)[O-])cc2)nnc1C(C)NC(=O)c1ccccc1Br` (stereo not given), the inhibition is -7.9%.

Take `COc1ccc(CNC(=O)c2cc3c(C)nc4ccccc4c3o2)c(OC)c1`: the inhibition is 31.7%.

For `O=C(OCC1CC(c2ccccc2)=NO1)c1ccc(Cl)cc1` (stereo not given), the inhibition came out at 25.9%.

Regarding `COC(=O)C1CC(c2ccc(Cl)cc2)=NO1` (stereo not given), the inhibition was found to be 10.9%.

On to `CC(NS(=O)(=O)c1ccc2c(c1)oc(=O)n2C)c1ccccc1` (stereo not given), for which the inhibition is -7.19%.

With `CC1Oc2ccccc2N(CC(=O)NC2CCCCC2)C1=O` (stereo not given), the inhibition is -12.6%.

Take `COc1ccc(S(=O)(=O)N=Nc2c(O)[nH]c3ccccc23)cc1`: the inhibition came to 2.14%.

Turning to `O=C(Nc1cccc(Br)c1)c1ccc(OC2CSC2)cc1`, the inhibition is 79.7%.

For the molecule `O=C(NCCNC(=O)c1cccc(O)c1)c1cccc(O)c1`, the inhibition was -13.5%.

Regarding `CCOC(=O)c1cc2c(C)[nH]c(C)c2cc(C(=O)OCC)c1=O`, the inhibition is -5.61%.

As for `CC(=O)Nc1ccc(NC(=O)C(C)Oc2ccc(Cl)cc2Cl)cc1` (stereo not given), the inhibition was 4.67%.

Consider `CC(Oc1ccc(Cl)cc1Cl)C(=O)Nc1ccc(O)cc1` (stereo not given), for which the inhibition is -1.96%.

With `CC(=O)c1cnc(Nc2nc(C)c3cc(C)c(C)cc3n2)nc1C`, the inhibition amounted to 16.2%.

As to `O=c1oc2ccccc2cc1-c1nc(-c2ccccc2)no1`, the inhibition was -0.8%.

For `COc1ccc(-c2cc3ccccc3oc2=O)cc1`, the inhibition was determined as 24.3%.

Consider `COc1ccc(-c2nc3c(c(SCC(=O)N4CCOCC4)n2)COC(C)(C)C3)cc1`, for which the inhibition was -3.27%.

Regarding `CC1CCCCC1NC(=O)CN1C(=O)NC(C)(c2ccc(OC(F)F)cc2)C1=O` (stereo not given), the inhibition is -1.28%.

Take `Cc1nnc(NC(=O)c2ccc3ccccc3c2)s1`: the inhibition came out at 9.74%.

In the case of `CCCn1nnc(NC(=O)c2ccc3ccccc3c2)n1`, the inhibition was -1.15%.

As to `CCCn1nnnc1NCc1ccc(Cl)cc1Cl`, the inhibition is 1.4%.

Regarding `CCn1nnnc1NC(=O)c1ccc2ccccc2c1`, the inhibition was -1.96%.

As to `CCCn1nnnc1NC(=O)c1cc(Br)ccc1OC`, the inhibition was determined as 66.1%.

For the molecule `Cc1ccccc1NC(=O)c1ccc2ccccc2c1`, the inhibition is 40.9%.

Take `CCCn1nnnc1NC(=O)COc1ccc(Cl)c(C)c1`: the inhibition stood at 74.2%.

On to `CCCCC(=O)Nc1nnnn1CCC`, for which the inhibition is 12.9%.

In the case of `CC(Oc1ccccc1)C(=O)OCC(=O)Nc1ccc2c(c1)OCO2` (stereo not given), the inhibition came out at 23.9%.

`CCOC(=O)c1sc2nc(C)nc(N3CCN(S(=O)(=O)c4ccccc4)CC3)c2c1C`: the inhibition is 34.9%.

Turning to `CCOC(=O)c1c(-c2ccccc2Cl)cn2ccccc12`, the inhibition worked out at 3.48%.

As to `CCCCn1c(=O)[nH]c(=O)c2c1nc(-c1ccc(C(F)(F)F)cc1)n2C`, the inhibition was determined as 2.06%.

For `C=CCn1c(CCC)nc2ccccc21`, the inhibition worked out at 59.2%.

For the molecule `Cc1ccc(CNC(=O)COC(=O)CSc2ccc(Br)cc2C)cc1`, the inhibition is 71.4%.

Regarding `CN(CC(=O)Nc1cccc(F)c1)C(=O)c1ccccc1OCC(=O)Nc1cccc(C(F)(F)F)c1`, the inhibition was 1.32%.

With `CCc1cc2cc(C)ccc2nc1SCC(=O)NNC(=O)c1ccco1`, the inhibition is -31.6%.

As for `O=C(O)c1cccc(S(=O)(=O)N2CCC(n3nnc4cc(C(F)(F)F)ccc43)CC2)c1`, the inhibition came out at 3.59%.

For `CC(=O)c1cccc(NC(=O)N(c2ccccc2)c2ccccc2)c1`, the inhibition is 4.45%.

As to `Cc1ccc(S(=O)(=O)NCCc2nnc3ccc(SCC(=O)Nc4nc(C)cs4)nn23)cc1`, the inhibition was -6.91%.

In the case of `CC1=CC(C)(C)Nc2ccc(OC(=O)CCN3C(=O)c4ccccc4C3=O)cc21`, the inhibition was 19%.

On to `CC1=CC(C)(C)Nc2ccc(OC(=O)CN3C(=O)c4cccc5cccc(c45)C3=O)cc21`, for which the inhibition worked out at 78.9%.

As to `COc1ccc([C@H]2CC(=O)C=C(c3cccc(OC(F)(F)F)c3)C2)cc1`, the inhibition came out at 24.7%.

Turning to `NC(=O)Nc1cc(Cl)ccc1Cl`, the inhibition is -13.6%.

On to `NC(=O)N/N=C1\CCS(=O)(=O)c2ccc(F)cc21`, for which the inhibition came to 1.74%.

With `S=C(NC1CCCCCC1)NC1CCCC1`, the inhibition amounted to 71.8%.

For `O=c1[nH]c(-c2ccncc2)nc2ccccc12`, the inhibition was 26.6%.

As to `c1ccc(-c2nc3ccccc3[nH]2)nc1`, the inhibition was 20.2%.

For `O=C(COc1ccc(/C=N/NC(=O)C(=O)N2CCCCCC2)cc1)Nc1ccccc1Cl`, the inhibition came to 74.1%.

For `Cc1ccc(C)c(S(=O)(=O)NCC(c2ccco2)N2CCc3ccccc3C2)c1` (stereo not given), the inhibition stood at 10.8%.

As for `CC(NC(=O)c1ccc(N(C)C)c([N+](=O)[O-])c1)c1ccc(-n2ccnc2)cc1` (stereo not given), the inhibition stood at 8.22%.

Take `COc1ccc(C(=O)NC(C)c2ccc(-n3ccnc3)cc2)cc1[N+](=O)[O-]` (stereo not given): the inhibition came out at 6.19%.

As to `O=C(Nc1ccccc1C(F)(F)F)c1ccsc1`, the inhibition was -9.54%.

On to `CN(Cc1cnn(C)c1)Cc1nc(COc2ccccc2)no1`, for which the inhibition was determined as 12.5%.

On to `COc1ccc(OC)c(NC(=O)CSC2=NN3CCCC(=O)N=C3S2)c1`, for which the inhibition is -10.2%.

On to `O=C(CNCc1ccco1)Nc1ccccc1-n1cccc1`, for which the inhibition was found to be 5.71%.

As to `O=C(NCC(c1ccco1)N1CCN(c2ccccc2)CC1)C(=O)NC1CCCCC1` (stereo not given), the inhibition was -8.96%.

For the molecule `Cc1cc2c(cc1C)N(C(=O)CSC1=NCCS1)C(C)(C)c1ssc(=S)c1-2`, the inhibition was found to be 27.9%.

In the case of `Cn1c(O)c(N=NC(=O)c2cc(-c3cccs3)nc3ccccc23)c2ccccc21`, the inhibition was -7.82%.

As for `CCOC(=O)c1cc(=O)c2ccc(OCC(=O)Nc3ccccc3)cc2o1`, the inhibition was determined as 0.19%.

On to `O=C(COc1ccc2oc(-c3ccccc3)cc(=O)c2c1)Nc1ccccc1`, for which the inhibition stood at 52.2%.

In the case of `Cc1ccc(OCC(=O)OCC(=O)c2ccccc2)cc1C`, the inhibition was found to be 20.6%.

With `O=C(COc1cc(O)c2c(=O)cc(-c3ccccc3)oc2c1)c1ccccc1`, the inhibition is -7.87%.

As for `CC(C)(C)OC(=O)COc1cc(O)c2c(=O)cc(-c3ccccc3)oc2c1`, the inhibition is 53.9%.

For `COc1ccc(C(=O)c2ccccc2)c(O)c1`, the inhibition worked out at 26.2%.

On to `NC(=O)c1ccc(NC(=O)CN2CCOCC2)cc1`, for which the inhibition is -9.52%.

`Oc1ccc(/C=N/NP(=S)(c2ccccc2)c2ccccc2)c(O)c1O`: the inhibition is -2.4%.

With `COc1ccc(OC)c(/C=C/C(=O)OCC(=O)NCc2cccs2)c1`, the inhibition came out at 22.8%.

Turning to `N#Cc1cnn2c(N)c(-c3ccc(Cl)cc3)cnc12`, the inhibition is -16.2%.

Turning to `CCn1c(CC(=O)Nc2ccc(C)cc2)nnc1SCC(=O)N1CCN(c2ccccc2)CC1`, the inhibition was 21%.

As to `COC(=O)c1cc(/C=C/c2ccccc2)[nH]n1`, the inhibition worked out at 15.2%.

In the case of `Cc1cc(NC(=O)/C=C/c2ccccc2)no1`, the inhibition amounted to 17.2%.

As to `Cc1cccc(C)c1NC(=S)NCCCN1CCCC1=O`, the inhibition was -28.2%.

On to `CCOc1ccc(N(CC(=O)Nc2ccc(OC)cc2OC)S(=O)(=O)c2c(C)[nH]c(=O)[nH]c2=O)cc1`, for which the inhibition worked out at 25.1%.

In the case of `O=c1oc(-c2cccs2)nc2ccccc12`, the inhibition was 48.8%.

For the molecule `O=c1c2cnn(-c3ccccc3)c2nc(-c2cccs2)n1-c1ccc(Br)cc1`, the inhibition amounted to 8.85%.

Take `N#Cc1c(NCCCO)nc(NCc2ccccc2)c2c1CCN(Cc1ccccc1)C2`: the inhibition was found to be 26.6%.

For the molecule `O=C(OCC(=O)C12CC3CC(CC(C3)C1)C2)c1cnccn1`, the inhibition was 17.7%.

For the molecule `C/C(=N\NC(=O)c1ccccn1)C12CC3CC(CC(C3)C1)C2`, the inhibition is 54.4%.

Consider `O=C(COC(=O)c1ccccn1)NC12CC3CC(CC(C3)C1)C2`, for which the inhibition was 30.9%.

For the molecule `O=C(NNC(=O)C12CC3CC(CC(C3)C1)C2)c1ccncc1`, the inhibition was found to be 4.55%.

Take `CC(C)N1CCN(Cc2nc3ccccc3s2)CC1CCO` (stereo not given): the inhibition came out at 8.77%.

Take `Cc1cc(C)c2cc(C(=O)Nc3ccc4c(c3)OCO4)[nH]c2c1`: the inhibition was -16.4%.

In the case of `CCOC(=O)c1c(NC(=O)C(C)N2CCN(S(=O)(=O)c3cccs3)CC2)sc2c1CCC(C)C2` (stereo not given), the inhibition was -4.48%.

Consider `Cc1ccc(-c2cc(-c3ccc(C)cc3)[n+](C)o2)cc1`, for which the inhibition was found to be 24.7%.

As to `COc1ccc(/C=C/C(=O)Oc2ccc(C)cc2)cc1`, the inhibition is 65.3%.

Consider `CC1Cc2ccccc2N1C(=O)CCS(=O)(=O)c1cccs1` (stereo not given), for which the inhibition turned out to be 15.3%.

Regarding `COc1ccc(CCNC(=O)Cc2ccc(OC)c(OC)c2)cc1OC`, the inhibition is 13.8%.

`COc1ccc(C(C)=O)cc1COC(=O)c1cc2ccccc2cc1O`: the inhibition amounted to 2.94%.

In the case of `COc1ccc(C(C)=O)cc1COC(=O)c1cc(C)nc2ccccc12`, the inhibition was 7.17%.

With `O=C(OCc1cccc([N+](=O)[O-])c1)c1cnccn1`, the inhibition was 17.7%.

Consider `O=C(OCc1cc([N+](=O)[O-])cc2c1OCOC2)c1ccc2ccccc2n1`, for which the inhibition was 74.8%.

Consider `O=C(Cc1ccccc1[N+](=O)[O-])OCc1cccc([N+](=O)[O-])c1`, for which the inhibition came to 34.7%.

Take `Nc1ccccc1C(=O)OCc1ccc([N+](=O)[O-])cc1`: the inhibition is 3.01%.

For the molecule `c1ccc(OCCn2cnc3ccccc32)cc1`, the inhibition was 1.01%.

In the case of `CSc1ccccc1OCc1cc(C(=O)N(Cc2nccn2C)C(C)C)no1`, the inhibition was -13.1%.

With `Cc1ccnc(Nc2nc(-c3sc(C)nc3C)cs2)c1`, the inhibition was 36.1%.

For `O=C(NCc1cccnc1)c1cccc(F)c1`, the inhibition is -1.31%.

On to `CCn1cc(C(=O)OCC(=O)NCc2ccc3c(c2)OCO3)c(=O)c2ccc(C)nc21`, for which the inhibition turned out to be 40.4%.

On to `CCC(C(=O)Nc1ccc2c(c1)OCCO2)n1nnc2ccccc2c1=O` (stereo not given), for which the inhibition came out at 6.85%.
